Source: PubChem BioAssay AID361 (National Center for Advancing Translational Sciences (NCATS), 2006)
Out of some 51,000 compounds screened, about 600 (1.2%) were called active. Not shown: some 2% with an inconclusive outcome. Rule as the data show it: active = potency below about 11 µM; inconclusive = mostly about 12 µM to 25 µM; inactive = weaker than that;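 the screen sought inhibitors and activators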. This excerpt belongs to a sample that is enriched for actives.

Each molecule was assayed on pyruvate kinase (Bacillus stearothermophilus) (assay: Pyruvate Kinase). Settings: purified pyruvate kinase, luminescence ATP production; ribose 5-phosphate activator present at AC10.
Method: Pyruvate kinase (partially purified from Bacillus stearothermophilus) was assayed for its ability to generate ATP from ADP using phosphoenolpyruvate (PEP) as a substrate. ATP generation was detected in a coupled reaction by luciferase-mediated luminescence, an ATP-dependent process. Pyruvate kinase substrates, PEP and ADP, were present in the assay at Km and […]-fold below Km respectively. The enzyme was assayed at an intermediate level of activity to screen for inhibitors and activators. In addition, ribose 5 phosphate, a positive modulator of pyruvate kinase, was included in the assay at AC10 in order to identify possible potentiators.
NCGC Assay Protocol Summary:
Three uL of substrate mix (final concentration, 50 mM imidazole pH 7.2, 50 mM KCl, 7 mM MgCl2, 2 mM PEP, 0.1 mM ADP, 0.7 nM ribose 5 phosphate, 0.01% Tween 20, 0.05% BSA) was dispensed into 1536 well plates. 23 nL of compound were delivered by a pin tool and 1 uL of enzyme mix (final concentration, 10 nM pyruvate kinase, 50 mM imidazole pH 7.2, 0.05% BSA) was added. After centrifugation at 1000 rpm for less than a minute, plates were incubated at room temperature for 2 hours. Three uL of detection and kinase stop mix (PKLight, Cambrex) was added, the plates centrifuged, and luminescence read by a ViewLux (Perkin Elmer) at 5 second exposure/plate. Data were normalized to the controls for AC100 stimulation (5 uM ribose 5 phosphate) and to AC100 inhibition (110 uM luteolin).
Potency is read from the fitted curve at half-maximal effect.

Potency, active:
O=C(Oc1ccc(-c2nc(-c3ccccn3)no2)cc1)c1ccccc1 6.85 µM
O=C(Nc1ccc(NC(=O)c2cccs2)cn1)c1ccco1 7.2 µM
CCc1cc2c(=O)c(-c3ccon3)c(N)oc2cc1OC 4.26 µM
COc1ccc(-c2cn3ccsc3n2)cc1 4.01 µM
CC(C)OC(=O)c1cc(NC(=O)C2C3CCC(O3)C2C(=O)O)cc(C(=O)OC(C)C)c1 (stereo not drawn) 6.13 µM
Cc1nc(-c2ccc(NC(=O)c3cccs3)cc2)cs1 2.04 µM
COc1ccc(-c2nc(-c3ccccc3)no2)c(OC)c1 0.55 µM
Cn1c(C(=O)NCCN2CCc3ccccc3C2)cc2c(=O)[nH]c3ccccc3c21 9.21 µM
CC(C(=O)N1CCOCC1)N1c2cccc3cccc(c23)S1(=O)=O (stereo not drawn) 1.8 µM
C=CCn1c(C)cc(C(=O)CN2C(=O)c3ccccc3C2=O)c1C 5.37 µM
O=C(OC1CCOC1=O)c1ccc(-c2nc3ccccc3s2)s1 (stereo not drawn) 4.84 µM
Cc1ccc2cccc(S(=O)(=O)N3CCN(c4ccccc4F)CC3)c2n1 6.92 µM
Cn1c(-c2ccco2)nc2cc3ccccc3cc21 0.493 µM

Potency, inactive:
CCOc1cc(C(=O)Nc2ncccn2)cc(OCC)c1OCC > 57 µM
CCC(=O)Nc1ccc(C(=O)Nc2ccc3c(c2)C(=O)N(CC2CCCO2)C3=O)cc1 (stereo not drawn) > 57 µM
Cc1ccc2c(C(=O)CN3CCCC3)c(C)[nH]c2c1 > 11.4 µM
COc1ccc(S(=O)(=O)N(CCCN2CCCC2=O)Cc2cc3c(C)ccc(C)c3[nH]c2=O)cc1 > 57 µM
CCN(CC)S(=O)(=O)c1ccc2nc(CSc3nnnn3-c3ccc(O)cc3)[nH]c2c1 > 57 µM
Cc1ccc(-c2c3c(=O)n(C)c(=O)n(C)c3cn2-c2ccccc2O)cc1 > 57 µM
COc1ccccc1NC(=O)C1=C(C)NC2=C(C(=O)CCC2)C1c1ccc(C)o1 (stereo not drawn) > 57 µM
Cc1cc(=O)oc(C)c1C(=O)Nc1cnc2ccccc2c1 > 57 µM
O=c1[nH]c(=O)n(Cc2ccco2)c2c1C(C(F)(F)F)(C(F)(F)F)N=C(c1ccco1)N2 > 25.6 µM
COc1ccc2oc(=O)c(C(=O)O)cc2c1 > 57 µM
CC(C(=O)O)N1C(=O)c2cccc3cccc1c23 (stereo not drawn) 36.6 µM
CCCC(=O)N1CCc2[nH]c3ccccc3c2C1 > 25.6 µM
Brc1cccc(-c2nnc3n2CCC3)c1 > 57 µM
COc1cccc(NC(=O)c2ccccc2SC)c1 > 57 µM
CN(c1nc2ccccc2n2c(-c3ccco3)nnc12)S(=O)(=O)c1ccccc1 > 57 µM
N#Cc1c2c(c(-c3ccccc3)[nH]c1=O)CCCC2 > 25.6 µM
CNC(=O)C1CC(=O)N(Cc2ccc3c(c2)OCO3)C(=Nc2ccc(F)cc2)S1 (stereo not drawn) > 57 µM
COC(=O)Cc1nc2ccccc2[nH]1 > 57 µM
CN1CCN(S(=O)(=O)c2ccc(NC(=O)c3ccco3)cc2)CC1 > 57 µM
Cc1cccc(-n2ncc3c(N4CCc5ccccc54)ncnc32)c1 > 57 µM
O=C1CCC(C(=O)Nc2ccc(OC(F)F)cc2)N1 (stereo not drawn) > 57 µM
COCCn1c(-c2ccc(OC)c(OC)c2)nc2ccccc21 > 57 µM
CCCc1nnc(NC(=O)c2cc(OC)cc(OC)c2)s1 > 57 µM
CCOc1cc(-c2nc3cc(C)ccn3c2NCC2CCCO2)ccc1O (stereo not drawn) > 57 µM
CCN(Cc1cc2cc(C)ccc2[nH]c1=O)S(=O)(=O)c1ccccc1 > 57 µM
Cc1cc(C(=O)COC(=O)CCCN2C(=O)c3ccccc3C2=O)c(C)n1C > 57 µM
Cc1ccc(Cc2nc(-c3cccc(C)c3)no2)cc1 > 57 µM
c1ccc(-n2ncc3c2ncn2c(C4CCCCC4)nnc32)cc1 > 57 µM
COc1ccccc1C(=O)Oc1ccc(N2C(=O)CCC2=O)cc1 > 57 µM
CCc1nnc(NC(=O)CSc2nnc(-c3ccncc3)n2Cc2ccccc2)s1 > 57 µM
CCCCNc1nc2ccccc2nc1NS(=O)(=O)c1cccs1 > 57 µM
CC(C)(O)C#Cc1ccc(C(=O)N2CCC(C(N)=O)(N3CCCCC3)CC2)cc1 > 57 µM
COc1ccc2oc(C)c(NC(C)=O)c2c1 > 57 µM
Cc1ccc(C(=O)NCC2CCCO2)o1 (stereo not drawn) > 57 µM
O=S(=O)(N1CCOCC1)N1CCN(c2ccccc2F)CC1 > 57 µM
Cc1nn(CC(=O)Nc2ccc3c(c2)nc(CN2CCCCC2)n3C)c(=O)c2ccccc12 > 57 µM
Cc1cc(C)c2c(n1)nn1c(N3CCOCC3)cc(C)nc21 > 57 µM
COc1ccc(N2C(=O)c3cccc4cccc(c34)C2=O)nn1 > 57 µM
Cc1nn(Cc2ccccc2)c(Cl)c1C(=O)OC1CCOC1=O (stereo not drawn) > 57 µM
O=C(Nc1cnn(Cc2ccc(Cl)cc2)c1)C1CCCC1 > 57 µM
O=C(Oc1ccccc1)c1ccc2nccnc2c1 > 57 µM
O=S(=O)(/C=C/c1ccccc1)NCCc1ccccn1 > 57 µM
CCN1CCN(C(=O)c2ccccc2N(C)S(=O)(=O)c2ccc(C)cc2)CC1 > 57 µM
O=C(Nc1ccc(Oc2ccccc2)cc1)c1ccco1 51.8 µM
Cc1cc(C(F)(F)F)c(C#N)c(SCC(=O)NC2CC2)n1 > 25.6 µM
O=C(CN1CCN(C2CCCCC2)CC1)Nc1ccccc1N1CCCCC1 > 57 µM
FC(F)(F)c1nnc2sc(-c3ccco3)nn12 > 57 µM
CCn1c(=N)n(CC(=O)c2cccc(OC)c2)c2ccccc21 38.1 µM
CCOC(=O)CSC1=C(C#N)C(c2ccco2)C(C(=O)OCc2ccccc2)=C(C)N1 (stereo not drawn) > 57 µM
CCCCN(C)C(=O)C1CCN(Cc2ccccn2)CC1 > 57 µM
COC(=O)c1ccc2c(c1)S(=O)(=O)NC(=NCCCN1CCOCC1)S2 > 57 µM
O=c1c(F)cn(C2CCCO2)c(=O)n1Cc1ccccc1Cl (stereo not drawn) > 25.6 µM
N#Cc1nc(Cc2ccccc2)oc1NCCc1ccccc1 > 57 µM
CSc1ccc(Cl)c(C(=O)OCC(=O)N2CC(C)OC(C)C2)c1 (stereo not drawn) > 57 µM
N#CC1=C(N)C(C#N)(C#N)[C@H](c2ccsc2)[C@H]2COCC=C12 > 57 µM
COc1ccccc1Cc1nc(-c2ccc(C)cc2)no1 > 57 µM
O=C(CN1C(=O)C2C3C=CC(C3)C2C1=O)NCCc1ccccc1Cl (stereo not drawn) > 57 µM
Fc1ccc2[nH]c3c(N4CCN(Cc5ccc6c(c5)OCO6)CC4)ncnc3c2c1 > 25.6 µM
N#Cc1ccc(OCCN2C(=O)NC3(CCSC3)C2=O)cc1 (stereo not drawn) > 57 µM
CCOC(=O)c1sc(NC(=O)c2cc(S(=O)(=O)N3CCOCC3)ccc2C)nc1C > 57 µM
O=C1CC(Cc2ccccc2)C(=O)N1c1ccc(Cl)cn1 (stereo not drawn) > 57 µM
CC(C)C(=O)N1CCN(CCN=CC2=C(O)CC(c3ccco3)CC2=O)CC1 (stereo not drawn) > 57 µM
O=C(CN1CCN(c2ccccn2)CC1)NCc1cccs1 > 57 µM
COc1ccc(CNC(=O)c2cc3c(=O)n4ccccc4nc3n(CC3CCCO3)c2=N)cc1 (stereo not drawn) > 57 µM
Cc1cccc(N2CCN(C(=O)c3cc4c(=O)[nH]c5ccccc5c4n3C)CC2)c1C > 11.4 µM
Cc1cc(C)c2nc(SCCC#N)nc(C)c2c1 48.9 µM
NC(=O)COc1ccc2c3c(c(=O)oc2c1)CCCCC3 > 57 µM
Cc1cc(N2CCCC2)n2nc(C)c(-c3ccccc3)c2n1 > 57 µM
CCCc1cc(=O)oc2c(C)c(O)c(CN3CCCCC3)cc12 > 25.6 µM
Cn1c(=O)n(CCc2ccccc2)c(=O)c2c1nc1n2CCCN1c1ccccc1 > 57 µM
CCOC(=O)N1CCN(CC(=O)c2c(C)[nH]c3ccccc23)CC1 > 57 µM
CCCCc1cc(=O)oc2cc(C)cc(OCc3nn[nH]n3)c12 > 57 µM
CCCCOc1ccc(C(C)(O)CCN2CCOCC2)cc1 (stereo not drawn) > 57 µM
COC(=O)c1ccc2c(=O)n(CC3CCCO3)c(=S)[nH]c2c1 (stereo not drawn) > 57 µM
Cc1nnc(NC2=NCCCCC2)o1 > 57 µM
CCn1c(CSc2nncn2-c2ccc(OC)cc2)nc2cc(S(=O)(=O)N(C)C)ccc21 > 57 µM
Fc1ccccc1OCCCCn1cncn1 > 57 µM
COc1ccc(NC2CC(=O)N(C)C2=O)cc1 (stereo not drawn) > 25.6 µM
CCCCC(=O)N(c1ccc(OC)cc1)C1C=CS(=O)(=O)C1 (stereo not drawn) > 57 µM
N#CCCN(CCC#N)c1nnc(-c2ccccc2)s1 > 25.6 µM
CN(C)CCCNc1c2c(c(C#N)c3nc4ccccc4n13)CCC2 > 57 µM
CSc1nc(O)c(Cc2ccccc2)c(=O)[nH]1 > 25.6 µM
COc1ccc(CCNC(=O)CN2CCC(n3nnc4cc(F)ccc43)CC2)cc1OC > 57 µM
CCn1c(CNC(=O)c2ccc(OC)c(OC)c2)nnc1SCC(=O)Nc1ccccc1 > 57 µM
CCN(CC)CCCN1C(=O)C(=O)/C(=C(/O)c2c(C)nc3ccccn23)C1c1ccc(C)o1 (stereo not drawn) > 57 µM
